Results as given in PubChem BioAssay (NCATS).
Records with an inconclusive call do not appear. Where a call stands in place of a potency, no number is given. Values without a mark were called inactive. Calls of active or inactive are those of the source. The call rests on the fitted dose curve; in most records, active means well fitted activation curve with a large enough effect; inconclusive means small, poorly fitted or top-dose-only effect; inactive means flat fitted curve, though single readings scatter.

Experiment: Primary redox qHTS assay for identification of artifact compounds. (AID 1845223)
Details: Amplex Red/HRP redox cycling with DTT, fluorescence; series mostly up to 53.8 µM
Method in brief: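 Amplex Red (25 uM) and HRP (250 mU/mL) in HBSS, with compounds for 15 min, then 250 uM DTT for 30 min, room temperature, dark. Fluorescence 525/598 nm read; normalized to DMSO and 10 uM DA3003; Hill fit.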
In the case of `CC1CCC2(C)C(CC(O)C(O)C23CO3)C1(C)CCC1=CC(=O)OC1O` (centres undefined), the Potency is reported as “inactive”.
In the case of `OC[C@H]1O[C@@H](Oc2cc(O)cc(/C=C/c3ccc(O)cc3)c2)[C@H](O)[C@@H](O)[C@@H]1O`, the Potency is reported as “inactive”.
In the case of `C#C[C@]1(O)CC[C@H]2[C@@H]3CCC4=C/C(=N/O)CC[C@@H]4[C@H]3CC[C@@]21CC`, the Potency is reported as “inactive”.
For `COc1c(C)c(C(=O)c2ccc(N)c(C(=O)O)c2)n2ccccc12`, the Potency was “inactive”.
In the case of `O=C(Nc1cccnn1)N1CCC(=Cc2cccc(Oc3ccc(C(F)(F)F)cn3)c2)CC1`, the Potency is reported as “inactive”.
In the case of `OC1COC(OCC2OC(OCCc3ccccc3)C(O)C(O)C2O)C(O)C1O` (centres undefined), the Potency is reported as “inactive”.
For `CCOC(=O)c1c(C)nn(-c2cccc([N+](=O)[O-])c2)c1C`, the Potency was “inactive”.
For `C[C@@H]1C/C=C/C=C\C=C\C=C\[C@H](O[C@@H]2O[C@H](C)[C@@H](O)[C@H](N)[C@@H]2O)C[C@@H]2O[C@](O)(C[C@@H](O)C[C@H]3O[C@@H]3/C=C/C(=O)O1)C[C@H](O)[C@H]2C(=O)O`, the Potency was “inactive”.
With `CC(C)C(=O)O[C@@H]1[C@@H](O)[C@@H](O[C@H]2O[C@H](CO)[C@@H](O)[C@H](O)[C@H]2O)O[C@H](CO)[C@H]1O` the Potency was “inactive”.
With `C=C1CCC2(OC1)OC1CC3C4CC=C5CC(O)CC(O[C@@H]6OC[C@@H](O)[C@H](O)[C@H]6O)C5(C)C4CCC3(C)C1(O)C2C` (some centres undefined) the Potency was “inactive”.
For `O=C(O)C[C@@H](NC(=O)c1cc(-c2ccc(-c3ccncc3)cc2)cs1)c1ccccc1`, the Potency was “inactive”.
With `COc1cc(C(=O)OC[C@H]2O[C@H](O[C@@]3(CO)O[C@@H](CO)[C@H](O)[C@H]3O)[C@H](O)[C@@H](O)[C@@H]2O)ccc1O` the Potency was “inactive”.
With `CC1=CCC2C(C)(CO)CCCC2(CO)C1CO` (centres undefined) the Potency was “inactive”.
For `CC1CCC23COC(=O)C2=CC(O)CC3C1(C)CCC1=CC(=O)OC1O` (centres undefined), the Potency was “inactive”.
With `COc1cc([C@H]2OC[C@@H]3[C@@H](c4ccc(O[C@@H]5O[C@H](CO)[C@@H](O)[C@H](O)[C@H]5O)c(OC)c4)OC[C@]23O)ccc1O` the Potency was “inactive”.
In the case of `CC1=CC(=O)CC(C)(C)C1CCC(C)OC1OC(COC(=O)c2cc(O)c(O)c(O)c2)C(O)C(O)C1O` (centres undefined), the Potency is reported as “inactive”.
In the case of `CC/C=C/CC1=C(CCCCCCCC(=O)O)CCC1=O`, the Potency is reported as “inactive”.
For `CCC(=O)NS(=O)(=O)c1ccc(-c2c(-c3ccccc3)noc2C)cc1`, the Potency was “inactive”.
In the case of `CC(/C=C/[C@]1(O)[C@@]2(C)CO[C@@]1(C)C[C@@H](O)C2)=C\C(=O)O[C@@H]1O[C@H](CO)[C@@H](O)[C@H](O)[C@H]1O`, the Potency is reported as “inactive”.
With `CCc1cc2c(=O)c(-c3nc4ccccc4s3)coc2c(CN2CCCCC2)c1O` the Potency was “inactive”.
In the case of `C/C=C1\[C@H](O[C@@H]2O[C@H](CO)[C@@H](O)[C@H](O)[C@H]2O)OC=C(C(=O)OC)[C@H]1CC(=O)OC`, the Potency is reported as “inactive”.
For `O=S(=O)(Nc1ccc(C(O)(C(F)(F)F)C(F)(F)F)cc1)c1cccs1`, the Potency was “inactive”.
In the case of `C[C@]12CCC(=O)C=C1[C@@H](O)C[C@@H]1[C@@H]2[C@@H](O)C[C@@]2(C)[C@H]1CC[C@]2(O)C(=O)CO`, the Potency is reported as “inactive”.
For `CC(C)(OC1OC(CO)C(O)C(O)C1O)C1CCC(O)(CO)C2CC(O)C(C)(O)C2C1` (centres undefined), the Potency was “inactive”.
With `CC(=O)O[C@H]1[C@H](C)[C@@H](O)[C@H]2[C@@H]1C=C(C(=O)O)[C@H]1C[C@@H]3[C@H]([C@H]21)[C@H]1C(=O)O[C@@H]2CC[C@@]3(C)O[C@]1(O)[C@@H]2C` the Potency was “inactive”.
In the case of `C/C(=C\CO)CC/C=C(\C)C(=O)O[C@H]1[C@H](OC2OC=C(C(=O)O)C3CCC(C)(O)C23)O[C@H](CO)[C@@H](O)[C@@H]1O` (some centres undefined), the Potency is reported as “inactive”.
In the case of `O=C(O)c1cnn(-c2nc3cc(OC(F)(F)F)c(Cl)cc3[nH]2)c1`, the Potency is reported as “inactive”.
For `COC(=O)C1=COC(OC2OC(CO)C(O)C(O)C2O)C2C1CC(OC(=O)C(O)CC(=O)O)C2C` (centres undefined), the Potency was “inactive”.
With `COC(=O)[C@H](CC1C=NC=N1)NCC12CC3CC(CC(C3)C1)C2` (some centres undefined) the Potency was “inactive”.
With `C=C1C[C@]23C[C@H]1CC[C@H]2[C@@]12C=C[C@H](O)[C@@](C)(C(=O)O1)[C@H]2[C@@H]3C(=O)O` the Potency was “inactive”.
With `C[C@]1(OC(=O)/C=C/c2ccccc2)C[C@H](O)[C@]2(O)C=CO[C@@H](O[C@@H]3O[C@H](CO)[C@@H](O)[C@H](O)[C@H]3O)C12` (some centres undefined) the Potency was “inactive”.
With `O=c1c2cccnc2n(-c2cccc([N+](=O)[O-])c2)c(=O)n1Cc1ccncc1` the Potency was “inactive”.
For `CC1CCC2(C)C(CC(O)C(O)C23CO3)C1(C)CCC1=CC(O)OC1=O` (centres undefined), the Potency was “inactive”.
For `CC(C)=CCC/C(C)=C/CC/C(C)=C/CC[C@]1(C)CCc2cc(O)cc(C)c2O1`, the Potency was “inactive”.
With `OC[C@H]1O[C@@H](n2cnc3c2NC=NC[C@H]3O)C[C@@H]1O` the Potency was “inactive”.
For `COc1ncc(-c2ccc3c(Nc4cc(Oc5cc(F)cc(F)c5)cc(C(=O)O)c4)c(S(=O)(=O)NC4CC4)cnc3c2)c(OC)n1`, the Potency was “inactive”.
For `COC1(CC(C)C)NC(=O)C(O)(Cc2ccccc2)NC1=O` (centres undefined), the Potency was “inactive”.
Molecule `CC1(CO)CC[C@]2(C(=O)O[C@@H]3O[C@H](CO)[C@@H](O)[C@H](O)[C@H]3O)CC[C@]3(C)C(=CCC4[C@@]5(C)C[C@H](O)[C@H](O[C@@H]6OC[C@@H](O)[C@H](O)[C@H]6O)[C@@](C)(CO)C5CC[C@]43C)C2C1` (some centres undefined) has a redox activity (% of DA3003) of 6.69% [at 11.5 µM].
With `CCOC(=O)N1CCC(NCCNC(=O)c2ccccc2C)CC1` the Potency was “inactive”.
